Assay [1] addresses T1, Muscle, skeletal receptor tyrosine-protein kinase (Homo sapiens) (UniProt O15146).
T1 sequence (whole entry): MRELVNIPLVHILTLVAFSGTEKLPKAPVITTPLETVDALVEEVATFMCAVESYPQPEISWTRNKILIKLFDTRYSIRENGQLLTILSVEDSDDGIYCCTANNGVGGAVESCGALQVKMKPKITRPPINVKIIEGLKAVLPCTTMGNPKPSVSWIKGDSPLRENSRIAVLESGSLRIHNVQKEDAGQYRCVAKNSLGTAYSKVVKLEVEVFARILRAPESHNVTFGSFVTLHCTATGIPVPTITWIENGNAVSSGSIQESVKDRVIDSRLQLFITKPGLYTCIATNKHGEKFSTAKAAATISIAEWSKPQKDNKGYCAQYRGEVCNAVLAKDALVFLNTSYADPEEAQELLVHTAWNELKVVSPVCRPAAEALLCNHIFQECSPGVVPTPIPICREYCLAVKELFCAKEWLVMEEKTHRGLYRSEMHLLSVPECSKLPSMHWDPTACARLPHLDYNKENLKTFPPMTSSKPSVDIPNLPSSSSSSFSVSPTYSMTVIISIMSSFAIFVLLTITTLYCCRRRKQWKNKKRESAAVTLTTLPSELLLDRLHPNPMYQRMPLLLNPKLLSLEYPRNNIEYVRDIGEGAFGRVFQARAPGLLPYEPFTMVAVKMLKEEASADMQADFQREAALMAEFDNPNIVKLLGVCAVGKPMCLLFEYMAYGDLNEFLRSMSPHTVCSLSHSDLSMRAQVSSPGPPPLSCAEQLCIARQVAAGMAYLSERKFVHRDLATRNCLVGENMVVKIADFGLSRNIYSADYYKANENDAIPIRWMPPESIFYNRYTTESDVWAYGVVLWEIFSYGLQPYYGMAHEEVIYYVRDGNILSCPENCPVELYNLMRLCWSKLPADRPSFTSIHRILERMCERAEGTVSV
The conditions noted are these: at 1 µM.

Assay [2] addresses Platelet-derived growth factor receptor alpha (Homo sapiens) (UniProt P16234). The conditions noted are these: at 0.1 µM.
Assay [3] shares this target. The conditions noted are these: at 1 µM.
The test system of assay [4] is Platelet-derived growth factor receptor alpha (Homo sapiens), P16234 [D842V]. The conditions noted are these: at 0.1 µM.
For assay [5] the test system is unchanged. The conditions noted are these: at 1 µM.
For assay [6], the system named is Platelet-derived growth factor receptor alpha (Homo sapiens), P16234 [T674I]. The note with it: at 0.1 µM.
Chain of Platelet-derived growth factor receptor alpha (Homo sapiens), P16234 [T674I] (P16234 whole entry T674I): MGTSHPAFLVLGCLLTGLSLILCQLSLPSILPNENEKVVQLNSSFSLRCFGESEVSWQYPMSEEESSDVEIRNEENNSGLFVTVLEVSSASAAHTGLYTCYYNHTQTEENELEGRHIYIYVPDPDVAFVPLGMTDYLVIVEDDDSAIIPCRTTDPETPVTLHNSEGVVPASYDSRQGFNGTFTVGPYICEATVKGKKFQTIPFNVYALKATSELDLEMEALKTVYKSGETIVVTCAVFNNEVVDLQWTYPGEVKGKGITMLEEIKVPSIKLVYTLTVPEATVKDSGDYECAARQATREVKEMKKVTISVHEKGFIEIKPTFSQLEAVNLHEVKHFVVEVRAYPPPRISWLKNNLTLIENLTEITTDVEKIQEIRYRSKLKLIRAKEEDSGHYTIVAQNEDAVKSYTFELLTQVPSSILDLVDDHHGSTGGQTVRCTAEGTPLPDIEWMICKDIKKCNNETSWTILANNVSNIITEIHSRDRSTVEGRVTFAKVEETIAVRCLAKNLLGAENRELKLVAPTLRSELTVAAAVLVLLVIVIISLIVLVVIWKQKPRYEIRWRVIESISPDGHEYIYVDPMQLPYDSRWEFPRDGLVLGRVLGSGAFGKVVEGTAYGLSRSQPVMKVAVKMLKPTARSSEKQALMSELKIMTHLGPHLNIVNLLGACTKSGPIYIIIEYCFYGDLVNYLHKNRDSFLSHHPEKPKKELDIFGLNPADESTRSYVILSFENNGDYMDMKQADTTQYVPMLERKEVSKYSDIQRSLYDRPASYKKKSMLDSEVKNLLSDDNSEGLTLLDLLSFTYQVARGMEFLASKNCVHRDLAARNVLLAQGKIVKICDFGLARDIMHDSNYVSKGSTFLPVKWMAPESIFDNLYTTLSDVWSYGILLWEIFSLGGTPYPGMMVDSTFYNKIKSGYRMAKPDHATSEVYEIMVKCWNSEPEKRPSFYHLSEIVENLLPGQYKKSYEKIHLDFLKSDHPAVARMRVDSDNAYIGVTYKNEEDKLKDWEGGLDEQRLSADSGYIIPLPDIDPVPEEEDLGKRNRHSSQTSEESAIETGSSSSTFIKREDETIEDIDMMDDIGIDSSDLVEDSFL
The test system is the same in assay [7]. The conditions noted are these: at 1 µM.
The test system of assay [8] is Platelet-derived growth factor receptor alpha (Homo sapiens), P16234 [V561D]. The conditions noted are these: at 0.1 µM.
Assay [9] has the same test system. The conditions noted are these: at 1 µM.
The target in assay [10] is Platelet-derived growth factor receptor beta (Homo sapiens) (UniProt P09619). The conditions noted are these: at 0.1 µM.
Chain of Platelet-derived growth factor receptor beta (Homo sapiens) (P09619 whole entry): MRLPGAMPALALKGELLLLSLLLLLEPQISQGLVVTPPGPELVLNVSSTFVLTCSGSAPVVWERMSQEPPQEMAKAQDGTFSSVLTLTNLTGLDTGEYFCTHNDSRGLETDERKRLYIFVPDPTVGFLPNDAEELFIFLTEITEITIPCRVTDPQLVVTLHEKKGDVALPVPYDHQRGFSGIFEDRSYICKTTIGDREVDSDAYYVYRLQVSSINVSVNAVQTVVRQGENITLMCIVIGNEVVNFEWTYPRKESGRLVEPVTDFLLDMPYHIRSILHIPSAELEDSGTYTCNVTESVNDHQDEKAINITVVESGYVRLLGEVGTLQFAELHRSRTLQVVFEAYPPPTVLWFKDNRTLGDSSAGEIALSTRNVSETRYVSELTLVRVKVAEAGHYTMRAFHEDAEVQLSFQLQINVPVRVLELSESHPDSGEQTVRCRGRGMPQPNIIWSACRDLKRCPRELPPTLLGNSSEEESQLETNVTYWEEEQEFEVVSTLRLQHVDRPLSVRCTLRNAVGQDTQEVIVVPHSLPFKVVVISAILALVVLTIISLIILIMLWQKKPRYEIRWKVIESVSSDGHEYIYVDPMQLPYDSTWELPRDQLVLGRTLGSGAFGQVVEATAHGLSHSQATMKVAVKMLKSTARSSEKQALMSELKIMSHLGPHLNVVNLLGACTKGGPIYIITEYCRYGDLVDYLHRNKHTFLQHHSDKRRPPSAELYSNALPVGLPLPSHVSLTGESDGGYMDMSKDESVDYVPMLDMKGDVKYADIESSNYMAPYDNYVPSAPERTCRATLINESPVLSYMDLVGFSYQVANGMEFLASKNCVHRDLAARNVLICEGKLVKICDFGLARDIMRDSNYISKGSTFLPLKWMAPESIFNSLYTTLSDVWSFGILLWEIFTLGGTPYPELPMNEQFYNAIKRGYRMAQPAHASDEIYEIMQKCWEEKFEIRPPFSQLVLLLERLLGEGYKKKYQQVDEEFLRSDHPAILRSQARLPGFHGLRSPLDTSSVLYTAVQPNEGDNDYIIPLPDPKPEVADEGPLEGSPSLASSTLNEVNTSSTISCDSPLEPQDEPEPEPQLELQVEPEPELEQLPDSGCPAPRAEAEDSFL
Assay [11] shares this target. The conditions noted are these: at 1 µM.
Assay [12] deals with Tyrosine-protein kinase FRK (Homo sapiens) (UniProt P42685). The note with it: at 0.1 µM.
Chain of Tyrosine-protein kinase FRK (Homo sapiens) (P42685 whole entry): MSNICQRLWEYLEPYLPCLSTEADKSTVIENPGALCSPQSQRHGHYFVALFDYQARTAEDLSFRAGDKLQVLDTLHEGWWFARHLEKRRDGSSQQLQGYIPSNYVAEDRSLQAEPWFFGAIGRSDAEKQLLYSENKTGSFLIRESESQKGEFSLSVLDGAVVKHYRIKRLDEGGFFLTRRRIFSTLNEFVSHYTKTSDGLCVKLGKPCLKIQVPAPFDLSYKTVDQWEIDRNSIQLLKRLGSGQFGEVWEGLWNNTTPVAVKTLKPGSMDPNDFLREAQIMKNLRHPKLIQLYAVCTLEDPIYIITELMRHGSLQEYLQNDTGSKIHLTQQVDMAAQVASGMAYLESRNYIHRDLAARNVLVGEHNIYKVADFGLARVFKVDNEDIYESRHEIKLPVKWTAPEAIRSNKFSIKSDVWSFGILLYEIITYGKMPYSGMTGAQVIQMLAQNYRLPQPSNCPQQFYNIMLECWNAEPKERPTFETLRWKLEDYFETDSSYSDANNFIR
The target is the same in assay [13]. The note with it: at 1 µM.
Assay [14] concerns the target Protein-tyrosine kinase 2-beta (Homo sapiens) (UniProt Q14289). The note with it: at 0.1 µM.
The target is the same in assay [15]. The note with it: at 1 µM.
The target in assay [16] is Proto-oncogene tyrosine-protein kinase receptor Ret (Homo sapiens) (UniProt P07949). The conditions noted are these: at 0.1 µM.
Assay [17] has the same target. The note with it: at 1 µM.
Assay [18] relates to Proto-oncogene tyrosine-protein kinase receptor Ret (Homo sapiens), P07949 [V804L]. The note with it: at 0.1 µM.
Chain of Proto-oncogene tyrosine-protein kinase receptor Ret (Homo sapiens), P07949 [V804L] (P07949 whole entry V804L): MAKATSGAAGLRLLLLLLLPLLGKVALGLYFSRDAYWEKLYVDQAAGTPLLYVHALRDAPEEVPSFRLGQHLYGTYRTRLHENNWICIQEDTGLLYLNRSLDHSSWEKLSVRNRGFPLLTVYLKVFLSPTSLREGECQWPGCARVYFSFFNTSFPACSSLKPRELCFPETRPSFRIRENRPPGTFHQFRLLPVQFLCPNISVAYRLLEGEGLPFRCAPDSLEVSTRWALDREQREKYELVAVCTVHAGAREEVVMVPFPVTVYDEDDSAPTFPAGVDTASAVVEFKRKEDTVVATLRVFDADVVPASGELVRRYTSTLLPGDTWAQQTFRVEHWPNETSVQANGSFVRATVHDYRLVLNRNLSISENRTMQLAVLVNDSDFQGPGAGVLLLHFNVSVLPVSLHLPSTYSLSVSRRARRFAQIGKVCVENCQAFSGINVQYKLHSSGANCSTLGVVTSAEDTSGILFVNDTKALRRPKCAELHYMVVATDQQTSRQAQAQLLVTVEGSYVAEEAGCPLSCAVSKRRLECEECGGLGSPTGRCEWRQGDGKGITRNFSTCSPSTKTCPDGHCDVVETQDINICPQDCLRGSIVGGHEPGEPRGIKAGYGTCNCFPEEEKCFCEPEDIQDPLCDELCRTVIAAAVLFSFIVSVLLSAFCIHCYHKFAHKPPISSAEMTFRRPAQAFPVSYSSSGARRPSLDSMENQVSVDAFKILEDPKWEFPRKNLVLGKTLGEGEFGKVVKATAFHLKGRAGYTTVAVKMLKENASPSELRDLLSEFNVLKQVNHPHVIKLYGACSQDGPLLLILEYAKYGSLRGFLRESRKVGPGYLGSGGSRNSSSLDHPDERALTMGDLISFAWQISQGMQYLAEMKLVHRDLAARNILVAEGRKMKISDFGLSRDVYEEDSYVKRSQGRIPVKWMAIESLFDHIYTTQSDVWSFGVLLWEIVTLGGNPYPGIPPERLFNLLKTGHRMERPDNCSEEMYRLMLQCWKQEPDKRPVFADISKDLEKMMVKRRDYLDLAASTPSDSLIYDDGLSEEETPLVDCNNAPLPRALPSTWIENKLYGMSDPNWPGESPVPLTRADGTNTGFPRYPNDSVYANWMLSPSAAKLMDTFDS
Assay [19] shares this test system. The note with it: at 1 µM.
Assay [20] relates to Proto-oncogene tyrosine-protein kinase receptor Ret (Homo sapiens), P07949 [Y791F]. The note with it: at 0.1 µM.

Chain of Protein-tyrosine kinase 2-beta (Homo sapiens) (Q14289 whole entry, looked up): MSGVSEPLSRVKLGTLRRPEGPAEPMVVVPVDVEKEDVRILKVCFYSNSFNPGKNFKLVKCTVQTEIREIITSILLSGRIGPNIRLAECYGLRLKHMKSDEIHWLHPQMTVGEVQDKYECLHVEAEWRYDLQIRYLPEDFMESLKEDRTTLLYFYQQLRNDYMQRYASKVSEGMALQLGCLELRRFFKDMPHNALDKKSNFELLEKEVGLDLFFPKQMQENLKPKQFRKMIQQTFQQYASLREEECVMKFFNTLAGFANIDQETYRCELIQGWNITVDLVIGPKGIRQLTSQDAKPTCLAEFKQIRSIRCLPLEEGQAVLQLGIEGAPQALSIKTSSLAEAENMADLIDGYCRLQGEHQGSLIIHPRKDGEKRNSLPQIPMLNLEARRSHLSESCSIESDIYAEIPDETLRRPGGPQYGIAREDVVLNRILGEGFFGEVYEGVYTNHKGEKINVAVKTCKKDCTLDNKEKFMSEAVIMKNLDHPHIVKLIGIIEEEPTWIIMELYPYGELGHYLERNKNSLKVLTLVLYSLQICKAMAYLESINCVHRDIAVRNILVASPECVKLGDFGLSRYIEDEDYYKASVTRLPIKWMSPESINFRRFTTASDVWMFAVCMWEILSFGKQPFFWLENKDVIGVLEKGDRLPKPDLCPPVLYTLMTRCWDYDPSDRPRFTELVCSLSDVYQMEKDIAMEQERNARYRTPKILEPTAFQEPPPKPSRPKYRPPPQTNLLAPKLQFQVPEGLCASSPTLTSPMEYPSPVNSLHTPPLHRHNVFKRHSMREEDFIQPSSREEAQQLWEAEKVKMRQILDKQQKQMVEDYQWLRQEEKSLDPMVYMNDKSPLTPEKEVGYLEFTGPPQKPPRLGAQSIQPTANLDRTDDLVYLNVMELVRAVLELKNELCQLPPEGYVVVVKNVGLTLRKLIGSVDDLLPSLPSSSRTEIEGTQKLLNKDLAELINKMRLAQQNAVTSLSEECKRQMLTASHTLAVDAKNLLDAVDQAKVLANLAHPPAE

Consider `CCS(=O)(=O)c1ccc(OC)c(Nc2ncc(-c3cccc(F)c3)o2)c1`, for which the inhibition was found to be 16.3% in [1]; 21.1% in assay [2]; 70.7% in assay [3]; 11.3% in [4]; 41.5% in assay [5]; 5.36% in [6]. In addition, the inhibition in assay [7] stood at 17.3%; in assay [8] it was 21.4%; in assay [9], 68.7%; in assay [10], 35.7%; in assay [11], 83.5%; in [12], 10.5%. The inhibition in assay [13] was 46.4%; in assay [14] it was 11%; in assay [15] it was 22.9%; in assay [16] it was 13.5%; in assay [17] it was 56.6%; in [18], 7.78%. In addition, the results for the inhibition in [19] and in assay [20] were 33.8% and 15.9%, respectively.
In the case of `CC(C)c1ccc(-c2cc(-c3c[nH]nc3-c3ccccn3)ccn2)cc1`, the inhibition in [1] stood at 6.85%; in [2], 10%; in [3], 19.8%; in assay [4], 5.82%; in assay [5] it was 34.2%; in assay [6] it was 4.22%. Moreover, the inhibition in assay [7] was 3.25%; in assay [8], 5.56%; in assay [9], 20.6%; in assay [10], 3.19%; in assay [11], 11.4%; in [12], -0.8%. Besides, the inhibition in assay [13] is -0.88%; in assay [14], 1.78%; in assay [15] it was 3.36%; in [16], 2.14%; in [17] it was 5.62%; in [18] it was 3.27%. Also, the inhibition in [19] turned out to be 2.58%; in [20] it was 5.08%.
In the case of `c1ccc(-c2n[nH]cc2-c2ccnc(-c3ccc(OCCn4ccnc4)cc3)c2)nc1`, the inhibition came to 4.35% in [1]; 14.2% in [2]; 64.6% in assay [3]; 23.5% in assay [4]; 76.1% in assay [5]; 6.06% in [6]. Besides, the inhibition in [7] was 6.32%; in assay [8] it was 17.8%; in assay [9], 57%; in [10], 15.3%; in assay [11], 65.6%; in assay [12], 1.69%. Also, the inhibition in [13] stood at 2.79%; in [14], 2.99%; in assay [15] it was 3.76%; in assay [16] it was 2%; in assay [17] it was 9.49%; in assay [18], 2.75%. Also, the inhibition in assay [19] is 13.2%; in [20] it was 2.44%.
Regarding `CNC(=O)c1ncccc1Nc1nc(Nc2cc3c(cc2OC)CCCN3C(=O)CN(C)C)nc2[nH]ccc12`, the inhibition in assay [1] was 16.7%; in assay [2], 10.7%; in [3] it was 20.6%; in assay [4], 3.17%; in [5], 7.19%; in assay [6], 5.75%. In addition, the inhibition in [7] was 6.87%; in assay [8], 3.32%; in [9], 9.94%; in assay [10], 7.26%; in [11] it was 27.1%; in assay [12], 2.49%. Moreover, the inhibition in [13] was found to be 2.98%; in assay [14] it was 37.8%; in assay [15], 95.7%; in assay [16], 7.39%; in assay [17], 9.1%; in assay [18] it was 7.91%. Further, the inhibition worked out at 20.4% in assay [19] and 7.98% in assay [20].
In the case of `CCn1c(-c2nonc2N)nc2cncc(C(=O)NCCNC)c21`, the inhibition is -0.23% in assay [1]; 5.61% in assay [2]; 14.2% in [3]; 4.53% in assay [4]; 7.01% in assay [5]; 3.41% in assay [6]. Further, the inhibition in assay [7] is 11.4%; in [8] it was 3.13%; in [9], 5.82%; in [10], 16.2%; in [11], 12.4%; in assay [12] it was 3.22%. In addition, the inhibition in assay [13] came to 3.52%; in [14] it was 4.6%; in assay [15], 8.62%; in assay [16], 6.45%; in assay [17] it was 7.16%; in assay [18] it was 4.21%. Besides, the inhibition in assay [19] came to 17.1%; in assay [20], 7.45%.
For the molecule `CN1CCC(n2cnc(-c3ccc(F)cc3)c2-c2ccnc(NCCO)n2)CC1`, the inhibition is 3.41% in assay [1]; 13.6% in assay [2]; 14.4% in assay [3]; 5.63% in assay [4]; 8.15% in assay [5]; 7.46% in assay [6]. Further, the inhibition in assay [7] is 9.01%; in assay [8] it was 7.95%; in assay [9], 3.97%; in assay [10], 8.62%; in assay [11] it was 20.7%; in assay [12], 0.17%. In addition, the inhibition in [13] was 1.02%; in assay [14], 6.77%; in assay [15] it was 18%; in assay [16], 1.17%; in assay [17] it was 1.73%; in [18] it was 4.71%. In addition, the inhibition in [19] stood at 10.8%; in assay [20], 5.21%.
With `COC(=O)Nc1nc2cc(Oc3ccc(NC(=O)Nc4ccccc4)cc3)ccc2[nH]1`, the inhibition stood at 2.88% in [1]; 38.5% in assay [2]; 66.6% in assay [3]; 0.57% in [4]; 5.23% in [5]; 53% in assay [6]. The inhibition turned out to be 93.9% in assay [7]; 62.7% in assay [8]; 84.8% in assay [9]; 7.12% in assay [10]; 20.8% in assay [11]; 1.73% in assay [12]. Further, the inhibition in [13] is 1.93%; in assay [14], -1.17%; in assay [15] it was 6.99%; in [16], 11.1%; in [17], 26.6%; in [18], 8.3%. In addition, the results for the inhibition in assay [19] and in assay [20] were 13.8% and 15.3%, respectively.
With `COc1ccccc1-c1cc(/C=C2\C(=O)Nc3ncc(Br)cc32)cc(Br)c1O`, the inhibition came out at 5.9% in assay [1]; 11.6% in [2]; 16.9% in [3]; 2.43% in assay [4]; 5.41% in [5]; 8.02% in assay [6]. Besides, the inhibition came to 8.24% in assay [7]; 2.82% in assay [8]; 15.2% in assay [9]; 6.48% in assay [10]; 11.6% in assay [11]; 0.6% in assay [12]. Also, the inhibition is 2.12% in assay [13]; 15.6% in assay [14]; 39.1% in assay [15]; 2.23% in assay [16]; 11.1% in [17]; 9.25% in assay [18]. Also, the inhibition in assay [19] turned out to be 12%; in [20], 12.6%.

The inhibition is the relative decrease from the control value, in per cent.

Values taken from ChEMBL document CHEMBL1961873, “Compounds: GSK PKIS; Assays: Nanosyn kinase panel” (2012).
